Measured values reported in PubChem BioAssay (NCI).
This is part of a sample that, as a whole, favours compounds with a hit. Of some 79,000 tested, about 15% had one in any assay. Calls of active or inactive are those of the source. No stated cut-off is given here; in the data, active means growth inhibition above about 70%; inactive means the rest.

Test: NCI Yeast Anticancer Drug Screen. Data for the mec2-1 strain (AID 157)
Conditions: S. cerevisiae mec2-1 strain, at 50.0 µM, active compounds read high
Description: Growth inhibition of yeast strains with defined genetic alterations is measured as a screen for potential anti-cancer activity. Selected strains with alterations in DNA damage repair or cell cycle control were exposed to compounds and growth inhibition was measured relative to vehicle treated controls. The strain used in this assay is mec2-1

Row | Structure (SMILES) | growth inhibition
1 | CO/N=C(\C(=O)OC(=NC1CCCCC1)NC1CCCCC1)c1csc(NC(c2ccccc2)(c2ccccc2)c2ccccc2)n1 | -7.85% (inactive)
2 | CCC1=C[C@H]2CN(CCc3c([nH]c4ccccc34)[C@@](C(=O)OC)(c3cc4c(cc3OC)N(C)[C@H]3C(C(=O)OC)=C[C@]5(CC)C=CCN6CC[C@]43[C@@H]65)C2)C1 | -14.4% (inactive)
3 | COc1cc(C(C)C)c(Oc2c(C)c(OC)cc(C(C)C)c2O)cc1C (tested in a mixture with another compound) | -21.4% (inactive)
4 | Cc1ccc(C(c2ccc(C)c(C)c2)C(O)C(O)C(O)CO)cc1C (stereo not given) | -2.25% (inactive)
5 | CCCCCCCCCCC1OC(C)C(C)O1 (stereo not given) | -13.1% (inactive)
6 | C=CCC(=O)OCc1cc2c(cc1Br)OCO2 | -17.2% (inactive)
7 | Cc1onc(-c2c(F)cccc2Cl)c1C(=O)Nc1cc2cc([N+](=O)[O-])ccc2oc1=O | -13.7% (inactive)
8 | CCCCNc1nc(C#N)c(N)s1 | -3.35% (inactive)
9 | c1cc(-c2cc(-c3cc(-c4ccncc4)n[nH]3)[nH]n2)ccn1 | -2.6% (inactive)
10 | CC1CCCC(CCO)CC1 (stereo not given) | 5.8% (inactive)
11 | O=c1c(Br)nn(C(c2ccccc2)c2ccccc2)c(=O)n1C(c1ccccc1)c1ccccc1 | 2.25% (inactive)
12 | COC(=O)C1=C(C)N(NC(=O)Nc2ccccc2)C2(N)N(NC(=O)Nc3ccccc3)C(C)=C(C(=O)OC)C12C(=O)OC (stereo not given) | 5.1% (inactive)
13 | CSCCC(NC(=O)OC(C)(C)C)C(=O)NCCNc1ccc(NCCNC(=O)C(CCSC)NC(=O)OC(C)(C)C)c2c1C(=O)c1ccccc1C2=O (stereo not given) | 7.9% (inactive)
14 | CC(CCC(=O)O)[C@H]1CCC2[C@H]3C(CC(=O)[C@@]21C)[C@@]1(C)CCC(O)C[C@H]1C[C@@H]3O (stereo not given in full) | -7.7% (inactive)
15 | CN(C)CCSC(=Nc1ccccc1)N1CCCCC1 | 1.7% (inactive)
16 | CCCC(C)C1(CC)NC(C)(C)CC(C)O1 (stereo not given) | 0.8% (inactive)
17 | CCc1cc2c(cc1C(=O)CCN1CCCC1)C(C)(C)CCC2(C)C | 99.7% (active)
18 | CONC(CC(=O)c1ccccc1)c1ccccc1 (stereo not given) | 6.95% (inactive)
19 | O=C(NC1C(=O)NNC1c1cccc([N+](=O)[O-])c1)c1ccccc1 (stereo not given) | -26.1% (inactive)
20 | O=C(O)C1=CC(c2ccccc2O)=NCCN1 | -0.75% (inactive)

Row | Structure (SMILES) | growth inhibition
21 | O=C(NC12CC3CC(CC(C3)C1)C2)C(=O)c1c[nH]c2ccccc12 | 14.2% (inactive)
22 | O=c1/c(=C/c2ccccc2O)sc2nc3ccccc3n12 | -42.2% (inactive)
23 | O=C(O)CCN1CCCS(=O)(=O)C1=O | 8% (inactive)
24 | O=C1c2ccccc2Cc2ccccc21 | 7.75% (inactive)
25 | CNC1C(CO)OC(n2cnc3c(N)ncnc32)C1O (stereo not given) | -9.55% (inactive)
26 | COc1cc2c(cc1OC)-c1ccc3cc4c(cc3c1N(C)C2)OCO4 | -36.6% (inactive)
27 | CCC(CO)c1ccccc1 (stereo not given) | -17.7% (inactive)
28 | CCCN(CCC)CCc1cc(C(C)=O)n(S(=O)(=O)c2ccc(C)cc2)c1 | -17.8% (inactive)
29 | O=C(O)C(CCl)c1ccccc1 (stereo not given) | -3.1% (inactive)
30 | CC(C)(C)OC(=O)N1CCCC1=O | 13% (inactive)
31 | O/N=C1/CC2(N3CCOCC3)C3CC/C(=N\O)C2CC1(Cc1ccccc1)C3 (stereo not given) | 0.25% (inactive)
32 | O=C(O)CCN1C(=S)CSC1=S | -18.4% (inactive)
33 | CCN(CC)CCOC(=O)c1ccc(N=Nc2ccc(O)cc2)cc1 | -0.8% (inactive)
34 | COc1c(O)c2ccccc2c2cc(O)ccc12 | 25.1% (inactive)
35 | CC(C)(O)c1ccccc1[S+]1OC(C)(C)c2ccccc21 (stereo not given) | 17.6% (inactive)
36 | CCOC(=O)C1CC(C)CC1=O (stereo not given) | -2.6% (inactive)
37 | O=CC(NC(=O)N(CCF)N=O)C(O)C(O)C(O)CO (stereo not given) | -4.05% (inactive)
38 | O=c1oc2ccccc2cc1-n1nnc2ccccc21 | 11.1% (inactive)
39 | N#Cc1cccc(N2C(=O)C3C4C=CC(C3C2=O)C2C(=O)N(c3cccc(C#N)c3)C(=O)C42)c1 (stereo not given) | -0.65% (inactive)
40 | O=C(O)C(CS)NC1CC(=O)N(Cc2ccccc2)C1=O (stereo not given) | 9.8% (inactive)
